Source: PMC5540273 (PLoS ONE, 2017)

Legend:
Conditions in all cases: concentration: 1 μM,replicates: in singlicate; n = 1
IKK-alpha = system: T1, IKK-alpha
T1 construct: gene CHUK

IKK-beta = system: T2, IKK-beta
T2 construct: gene IKBKB

IKK-epsilon = system: T3, IKK-epsilon
T3 construct: gene IKBKE

INSRR = system: INSRR
INSR = system: INSR
IRAK1 = system: IRAK1
IRAK3 = system: IRAK3
IRAK4 = system: IRAK4
ITK = system: ITK
[1] = system: JAK1(JH1domain-catalytic)
[2] = system: JAK1(JH2domain-pseudokinase)
[3] = system: JAK2(JH1domain-catalytic)
[4] = system: JAK3(JH1domain-catalytic)
JNK1 = system: T4, JNK1
T4 construct: gene MAPK8

JNK2 = system: T5, JNK2
T5 construct: gene MAPK9

JNK3 = system: T6, JNK3
T6 construct: gene MAPK10

KIT-autoinhibited = system: KIT-autoinhibited
KIT = system: KIT
LATS1 = system: LATS1
LATS2 = system: LATS2
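Note: KINOMEscan kinase panel screen.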

Q: With `CNC(=O)c1ccccc1Nc1nc(Nc2cccc(CS(C)(=O)=O)c2)ncc1C.O=CO` [GSK1520489] as the molecule, how does the “%Inh” value (IKK-alpha) read?
A: 61%

Q: And the “%Inh” value (IKK-beta)?
A: 37%

Q: And the “%Inh” value (IKK-epsilon)?
A: 73%

Q: What about the “%Inh” value (INSRR) of the same molecule?
A: 92.6%

Q: What about the “%Inh” value (INSR) of the same molecule?
A: 96%

Q: And the “%Inh” value (IRAK1)?
A: 99.7%

Q: And the “%Inh” value (IRAK3)?
A: 98.3%

Q: What about the “%Inh” value (IRAK4) of the same molecule?
A: 98.1%

Q: And the “%Inh” value (ITK)?
A: 100%

Q: And the “%Inh” value [1]?
A: 84%

Q: And the “%Inh” value [2]?
A: 97.8%

Q: And the “%Inh” value [3]?
A: 98.7%

Q: And the “%Inh” value [4]?
A: 99.9%

Q: And the “%Inh” value (JNK1)?
A: 99.9%

Q: What about the “%Inh” value (JNK2) of the same molecule?
A: 99.7%

Q: What about the “%Inh” value (JNK3) of the same molecule?
A: 99.9%

Q: What about the “%Inh” value (KIT-autoinhibited) of the same molecule?
A: 62%

Q: And the “%Inh” value (KIT)?
A: 97.8%

Q: What about the “%Inh” value (LATS1) of the same molecule?
A: 71%

Q: And the “%Inh” value (LATS2)?
A: 69%

Q: With `Cl.c1ccc(Oc2ccc(Nc3ccnc4cc(-c5ccc(CN6CCNCC6)o5)ccc34)cc2)nc1` [GW567142] as the molecule, how does the “%Inh” value (IKK-alpha) read?
A: 0%

Q: What about the “%Inh” value (IKK-beta) of the same molecule?
A: 0%

Q: What about the “%Inh” value (IKK-epsilon) of the same molecule?
A: 42%

Q: What about the “%Inh” value (INSRR) of the same molecule?
A: 0%

Q: What about the “%Inh” value (INSR) of the same molecule?
A: 20%

Q: And the “%Inh” value (IRAK1)?
A: 0%

Q: And the “%Inh” value (IRAK3)?
A: 0%

Q: What about the “%Inh” value (IRAK4) of the same molecule?
A: 5%

Q: And the “%Inh” value (ITK)?
A: 2%

Q: What about the “%Inh” value [1] of the same molecule?
A: 21%

Q: What about the “%Inh” value [2] of the same molecule?
A: 17%

Q: And the “%Inh” value [3]?
A: 100%

Q: What about the “%Inh” value [4] of the same molecule?
A: 0%

Q: What about the “%Inh” value (JNK1) of the same molecule?
A: 0%

Q: What about the “%Inh” value (JNK2) of the same molecule?
A: 3%

Q: What about the “%Inh” value (JNK3) of the same molecule?
A: 0%

Q: And the “%Inh” value (KIT-autoinhibited)?
A: 10%

Q: And the “%Inh” value (KIT)?
A: 87%

Q: What about the “%Inh” value (LATS1) of the same molecule?
A: 0%

Q: What about the “%Inh” value (LATS2) of the same molecule?
A: 0%

Q: For `NC(=O)Nc1sc(-c2ccc(F)cc2)cc1C(N)=O` [GW789449], which “%Inh” value (IKK-alpha) is on record?
A: 78%

Q: What about the “%Inh” value (IKK-beta) of the same molecule?
A: 100%

Q: And the “%Inh” value (IKK-epsilon)?
A: 0%

Q: What about the “%Inh” value (INSRR) of the same molecule?
A: 10%

Q: What about the “%Inh” value (INSR) of the same molecule?
A: 37%

Q: What about the “%Inh” value (IRAK1) of the same molecule?
A: 41%

Q: What about the “%Inh” value (IRAK3) of the same molecule?
A: 15%

Q: What about the “%Inh” value (IRAK4) of the same molecule?
A: 12%

Q: What about the “%Inh” value (ITK) of the same molecule?
A: 26%

Q: And the “%Inh” value [1]?
A: 91.4%

Q: What about the “%Inh” value [2] of the same molecule?
A: 100%

Q: And the “%Inh” value [3]?
A: 99.1%

Q: What about the “%Inh” value [4] of the same molecule?
A: 96.1%

Q: And the “%Inh” value (JNK1)?
A: 55%

Q: And the “%Inh” value (JNK2)?
A: 0%

Q: What about the “%Inh” value (JNK3) of the same molecule?
A: 20%

Q: And the “%Inh” value (KIT-autoinhibited)?
A: 48%

Q: What about the “%Inh” value (KIT) of the same molecule?
A: 65%

Q: And the “%Inh” value (LATS1)?
A: 2%

Q: And the “%Inh” value (LATS2)?
A: 0%

Q: Which “%Inh” value (IKK-alpha) does the source give for `Cc1ccc(C(=O)Nc2ccc(Oc3ccc4nc(NC(=O)C5CC5)cn4c3)c(F)c2)c(=O)n1-c1ccccc1` here?
A: 61%

Q: What about the “%Inh” value (IKK-beta) of the same molecule?
A: 56%

Q: What about the “%Inh” value (IKK-epsilon) of the same molecule?
A: 0%

Q: What about the “%Inh” value (INSRR) of the same molecule?
A: 0%

Q: What about the “%Inh” value (INSR) of the same molecule?
A: 0%

Q: And the “%Inh” value (IRAK1)?
A: 0%

Q: And the “%Inh” value (IRAK3)?
A: 44%

Q: And the “%Inh” value (IRAK4)?
A: 0%

Q: And the “%Inh” value (ITK)?
A: 57%

Q: What about the “%Inh” value [1] of the same molecule?
A: 14%

Q: What about the “%Inh” value [2] of the same molecule?
A: 0%

Q: What about the “%Inh” value [3] of the same molecule?
A: 81%

Q: What about the “%Inh” value [4] of the same molecule?
A: 15%

Q: What about the “%Inh” value (JNK1) of the same molecule?
A: 0%

Q: And the “%Inh” value (JNK2)?
A: 0%

Q: What about the “%Inh” value (JNK3) of the same molecule?
A: 0%

Q: And the “%Inh” value (KIT-autoinhibited)?
A: 24%

Q: What about the “%Inh” value (KIT) of the same molecule?
A: 100%

Q: What about the “%Inh” value (LATS1) of the same molecule?
A: 14%

Q: What about the “%Inh” value (LATS2) of the same molecule?
A: 0%

Q: For `Cc1ccc2c(-c3ccnc(Nc4ccc(C(F)(F)F)cc4)n3)cnn2n1` [GW819776], which “%Inh” value (IKK-alpha) is on record?
A: 38%

Q: And the “%Inh” value (IKK-beta)?
A: 10%

Q: What about the “%Inh” value (IKK-epsilon) of the same molecule?
A: 0%

Q: What about the “%Inh” value (INSRR) of the same molecule?
A: 1%

Q: What about the “%Inh” value (INSR) of the same molecule?
A: 14%

Q: And the “%Inh” value (IRAK1)?
A: 73%

Q: And the “%Inh” value (IRAK3)?
A: 4%

Q: And the “%Inh” value (IRAK4)?
A: 0%

Q: What about the “%Inh” value (ITK) of the same molecule?
A: 10%

Q: What about the “%Inh” value [1] of the same molecule?
A: 4%

Q: What about the “%Inh” value [2] of the same molecule?
A: 57%

Q: What about the “%Inh” value [3] of the same molecule?
A: 29%

Q: And the “%Inh” value [4]?
A: 0%

Q: And the “%Inh” value (JNK1)?
A: 91.5%

Q: And the “%Inh” value (JNK2)?
A: 53%

Q: And the “%Inh” value (JNK3)?
A: 78%

Q: And the “%Inh” value (KIT-autoinhibited)?
A: 34%

Q: What about the “%Inh” value (KIT) of the same molecule?
A: 78%

Q: And the “%Inh” value (LATS1)?
A: 0%

Q: And the “%Inh” value (LATS2)?
A: 0%

Q: For `CC(=O)Nc1ccc(-c2cc3ncnc(SCC(=O)O)c3s2)cc1`, which “%Inh” value (IKK-alpha) is on record?
A: 0%

Q: What about the “%Inh” value (IKK-beta) of the same molecule?
A: 0%

Q: And the “%Inh” value (IKK-epsilon)?
A: 0%

Q: And the “%Inh” value (INSRR)?
A: 10%

Q: And the “%Inh” value (INSR)?
A: 0%

Q: And the “%Inh” value (IRAK1)?
A: 78%

Q: What about the “%Inh” value (IRAK3) of the same molecule?
A: 52%

Q: And the “%Inh” value (IRAK4)?
A: 0%

Q: What about the “%Inh” value (ITK) of the same molecule?
A: 2%

Q: What about the “%Inh” value [1] of the same molecule?
A: 0%

Q: What about the “%Inh” value [2] of the same molecule?
A: 7%

Q: And the “%Inh” value [3]?
A: 0%

Q: And the “%Inh” value [4]?
A: 17%

Q: And the “%Inh” value (JNK1)?
A: 7%

Q: What about the “%Inh” value (JNK2) of the same molecule?
A: 0%

Q: And the “%Inh” value (JNK3)?
A: 0%

Q: What about the “%Inh” value (KIT-autoinhibited) of the same molecule?
A: 26%

Q: What about the “%Inh” value (KIT) of the same molecule?
A: 79%

Q: And the “%Inh” value (LATS1)?
A: 0%

Q: What about the “%Inh” value (LATS2) of the same molecule?
A: 20%

Q: For `CCn1c(-c2nonc2N)nc2cncc(Br)c21` [SB-738004], which “%Inh” value (IKK-alpha) is on record?
A: 12%

Q: And the “%Inh” value (IKK-beta)?
A: 0%

Q: What about the “%Inh” value (IKK-epsilon) of the same molecule?
A: 26%

Q: And the “%Inh” value (INSRR)?
A: 0%

Q: And the “%Inh” value (INSR)?
A: 0%

Q: What about the “%Inh” value (IRAK1) of the same molecule?
A: 63%

Q: What about the “%Inh” value (IRAK3) of the same molecule?
A: 0%

Q: What about the “%Inh” value (IRAK4) of the same molecule?
A: 0%

Q: And the “%Inh” value (ITK)?
A: 0%

Q: What about the “%Inh” value [1] of the same molecule?
A: 18%

Q: What about the “%Inh” value [2] of the same molecule?
A: 0%

Q: What about the “%Inh” value [3] of the same molecule?
A: 34%

Q: And the “%Inh” value [4]?
A: 62%

Q: And the “%Inh” value (JNK1)?
A: 0%

Q: What about the “%Inh” value (JNK2) of the same molecule?
A: 0%

Q: What about the “%Inh” value (JNK3) of the same molecule?
A: 2%

Q: And the “%Inh” value (KIT-autoinhibited)?
A: 55%

Q: And the “%Inh” value (KIT)?
A: 32%

Q: What about the “%Inh” value (LATS1) of the same molecule?
A: 0%

Q: And the “%Inh” value (LATS2)?
A: 79%

Q: For `CCCC(=O)Nc1n[nH]c2ncccc12` [SB-601436], which “%Inh” value (IKK-alpha) is on record?
A: 0%

Q: What about the “%Inh” value (IKK-beta) of the same molecule?
A: 0%

Q: And the “%Inh” value (IKK-epsilon)?
A: 0%

Q: And the “%Inh” value (INSRR)?
A: 0%

Q: What about the “%Inh” value (INSR) of the same molecule?
A: 0%

Q: What about the “%Inh” value (IRAK1) of the same molecule?
A: 0%

Q: And the “%Inh” value (IRAK3)?
A: 0%

Q: And the “%Inh” value (IRAK4)?
A: 0%

Q: And the “%Inh” value (ITK)?
A: 0%

Q: What about the “%Inh” value [1] of the same molecule?
A: 5%

Q: What about the “%Inh” value [2] of the same molecule?
A: 4%

Q: What about the “%Inh” value [3] of the same molecule?
A: 18%

Q: What about the “%Inh” value [4] of the same molecule?
A: 0%

Q: And the “%Inh” value (JNK1)?
A: 20%

Q: And the “%Inh” value (JNK2)?
A: 6%

Q: What about the “%Inh” value (JNK3) of the same molecule?
A: 1%

Q: And the “%Inh” value (KIT-autoinhibited)?
A: 0%

Q: And the “%Inh” value (KIT)?
A: 0%

Q: And the “%Inh” value (LATS1)?
A: 40%

Q: And the “%Inh” value (LATS2)?
A: 0%

Q: What does the source list for `FC(F)(F)c1cc(Br)cc(Nc2nccc(-c3cnn4ncccc34)n2)c1` [GW810578]?
A: %Inh (IKK-alpha): 13%; %Inh (IKK-beta): 9%; %Inh (IKK-epsilon): 0%; %Inh (INSRR): 11%; %Inh (INSR): 8%; %Inh (IRAK1): 92%; %Inh (IRAK3): 58%; %Inh (IRAK4): 0%; %Inh (ITK): 0%; %Inh [1]: 3%; %Inh [2]: 80%; %Inh [3]: 0%; %Inh [4]: 0%; %Inh (JNK1): 0%; %Inh (JNK2): 5%; %Inh (JNK3): 1%; %Inh (KIT-autoinhibited): 63%; %Inh (KIT): 100%; %Inh (LATS1): 0%; %Inh (LATS2): 6%
